Source: the supplement of paper PMC11537057
Where a name gives a salt, the structure may show the parent alone. ± gives the standard deviation of the averaged measurements. Whole data set: some 1,700 compounds, median “cell number in HSV-1-infected wells relative to infected DMSO wells (H2B-RFP signal)” near 100, cut for the highest 2% near 140. Many of the other results were omitted from the sample, so the highest values are more common in it than they were.

System: A549 infected with HSV-1
Test: cell number in HSV-1-infected wells relative to infected DMSO wells (H2B-RFP signal); higher = more surviving cells (uninfected or antiviral-protected wells give about 200%; low = toxicity)
Details: 10 µM; 48 h; MOI: 0.1
Experimental: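 Selleck FDA-approved library (L1300) screened in duplicate at 10 µM on A549 H2B-mRuby cells in 384-well plates, infected with HSV-1 strain 17 YFP-ICP4 at MOI 0.1 one hour before drug addition. Imaged after 2 days at 37°C. Cell growth (H2B-RFP) and infection (ICP4-YFP) are expressed as % of DMSO-treated wells. Hits: growth >90% and infection <20% of DMSO.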

SMILES	cell number in HSV-1-infected wells
Cc1c(O)cccc1C(=O)N[C@@H](CSc1ccccc1)[C@H](O)CN1C[C@H]2CCCC[C@H]2C[C@H]1C(=O)NC(C)(C)C [Nelfinavir Mesylate]	157 ± 33%
CC(C)(CO)C(O)C(=O)NCCC(=O)O [Calcium D-Panthotenate]	118 ± 22%
N[C@@H](CS)C(=O)O [L-Cysteine HCl]	129 ± 9.3%
CCCCS(=O)(=O)N[C@@H](Cc1ccc(OCCCCC2CCNCC2)cc1)C(=O)O [Tirofiban Hydrochloride]	128 ± 12%
COc1ccc(C[C@H](N)C(=O)N[C@H]2[C@@H](O)[C@H](n3cnc4c(N(C)C)ncnc43)O[C@@H]2CO)cc1 [Puromycin 2HCl]	41.2 ± 1.6%
Nc1ccn([C@H]2CC[C@@H](CO)O2)c(=O)n1 [Zalcitabine]	105 ± 7%
Nc1ccn([C@@H]2O[C@H](CO)[C@@H](O)[C@@H]2O)c(=O)n1 [Cytarabine hydrochloride]	51.7 ± 21%
Nc1ccn(C[C@@H](CO)OCP(=O)(O)O)c(=O)n1 [Cidofovir]	164 ± 11%
Nc1ccn([C@@H]2O[C@H](CO)[C@@H](O)[C@@H]2O)c(=O)n1 [Cytarabine]	44.2 ± 11%
Nc1c(Br)cc(Br)cc1CN[C@H]1CC[C@H](O)CC1 [Ambroxol]	63.56 ± 0.013%
Nc1c(Br)cc(Br)cc1CN[C@H]1CC[C@H](O)CC1 [Ambroxol HCl]	117 ± 21%
CC(C)C[C@H](NC(=O)[C@@H](NC(=O)c1cccc(-c2ccccc2)n1)[C@@H](C)O)B(O)O	79.7 ± 13%
O=C1/C(=C2\Nc3ccc(S(=O)(=O)O)cc3C2=O)Nc2ccc(S(=O)(=O)O)cc21 [Indigo carmine]	126 ± 4.3%
OC[C@@H](O)CN1CCN(c2ccccc2)CC1 [Levodropropizine]	99.4 ± 1.6%
CCC1(c2c[nH]cn2)Cc2ccccc2C1 [Atipamezole hydrochloride]	95.8 ± 8.9%
CCC1(c2c[nH]cn2)Cc2ccccc2C1 [Atipamezole]	103 ± 19%
CCCCC(CC)COC(=O)C(C#N)=C(c1ccccc1)c1ccccc1 (configuration not stated) [Octocrylene]	115 ± 4.8%
CCOC(=O)[C@H]1O[C@@H]1C(=O)N[C@@H](CC(C)C)C(=O)NCCC(C)C [Aloxistatin]	150.2 ± 0.33%
C[C@]1(COc2ccc(N3CCC(Oc4ccc(OC(F)(F)F)cc4)CC3)cc2)Cn2cc([N+](=O)[O-])nc2O1 [Delamanid]	117 ± 18%
OC[C@@H](O)[C@@H](O)[C@H](O)[C@@H](O)CO [Sorbitol]	97.2 ± 17%
OC[C@@H](O)[C@H](O)[C@@H](O)CO [Xylitol]	146 ± 3%
OC[C@@H](O)[C@@H](O)[C@H](O)[C@H](O)CO [D-Mannitol]	107 ± 11%
